Laboratory results from PubChem BioAssay AID588343 (Broad Institute, 2011).
Hit rate of the full screen: of about 1,200 compounds, about 650 (54%) were called active. Roughly 5% stayed inconclusive and do not appear here.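 The calls were made as follows: active = signal-lowering curve whose fitted half-maximal concentration is at or below ten times the top valid dose tested; inconclusive = flat curve with 30 to 70% inhibition, or poor fit; inactive = signal increase, flat within 30%, or potency beyond limit.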 The set was probably picked from earlier hits. A selection follows. Measured potencies and affinities stand elsewhere.

Test: EBV LMP1 TES2 canonical NF-kB signalling blockers – cell-based, HEK293, luciferase, cherry-pick, dose response (AID 588343)
Settings: HEK293 LMP1 TES2 NF-kB luciferase reporter, 16 h; series mostly up to 35 µM

outcome, inactive:
O=[N+]([O-])c1ccc(/C=N/Nc2cc(Cl)nc(-c3ccccc3)n2)cc1
COC(=O)C1=C(C)N(c2cc(C)cc(C)c2)/C(=C/c2ccc(O)cc2)C1=O
COC(=O)c1ccc(/C=C(/NC(=O)c2ccccc2)C(=O)N2CCOCC2)cc1
CC[C@H]1OC(=O)[C@H](C)[C@@H](O[C@H]2C[C@@](C)(OC)[C@@H](O)[C@H](C)O2)[C@H](C)[C@@H](O[C@@H]2O[C@H](C)C[C@H](N(C)C)[C@H]2O)[C@](C)(O)C[C@@H](C)C(=NOCOCCOC)[C@H](C)[C@@H](O)[C@]1(C)O
Cc1nnc(NC(=O)CSc2nnc(Cc3cccn3C)n2CCc2ccccc2)s1
Cc1ccnc(SCCn2c(N3CCN(c4ccccc4)CC3)nc3c2c(=O)[nH]c(=O)n3C)n1
CSc1nc(N)nc(SCC(=O)C23CC4CC(CC(C4)C2)C3)c1C#N
O=C(O)/C=C/c1ccc(Cn2ccnc2)cc1
CC(C(=O)N=Nc1c(O)[nH]c2ccccc12)n1cnc2ccccc2c1=O (centres undefined)
Oc1[nH]c2ccccc2c1N=Nc1c(F)c(F)c(Cl)c(F)c1F
O=C(CCc1ccccc1Cl)N1CCN(S(=O)(=O)c2ccccc2)CC1
COc1ccc(-c2cnc(NCc3cc4c(cc3[N+](=O)[O-])OCO4)n2C)cc1
COC(=O)C(NS(=O)(=O)c1ccc(N2CCCC2=O)cc1)c1ccccc1 (centres undefined)
CC(C)c1nnc(NC(=O)c2ccc(N3C(=O)CCC3=O)cc2)s1
Cn1nc(-c2ccc(N3CCOCC3)c(NS(=O)(=O)c3ccccc3)c2)c2ccccc2c1=O
COc1ccc(OC)c2c1sc(=NC(=O)c1ccco1)n2C
CCCCCC(=O)N1C[C@@H](O)[C@H](n2cc(C3CC3)nn2)C[C@@H]1c1ccc(C)cc1
CN1C(=O)C(CC(=O)NC2CCCCC2)SC1=Nc1ccccc1 (centres undefined)
COc1ccc(S(=O)(=O)NC(CC(=O)NCc2ccco2)C(C)C)cc1 (centres undefined)
COc1ccc(C(=O)CSc2nnc(Cc3ccccc3)o2)cc1
CCCc1cc(=O)[nH]c(SCC(=O)NC2CCCCC2)n1
CCOCCCn1cnc2c3cc(F)ccc3n(C)c2c1=O
CCOC(=O)N1CCC(n2c(=S)[nH]c3ccccc3c2=O)CC1
COc1cc(Cl)cc(C(c2c(C(=O)O)[nH]c3ccccc23)c2c(C(=O)O)[nH]c3ccccc23)c1O
COc1ccc(CCNC(=O)CSc2ccsc2[N+](=O)[O-])cc1OC
COc1ccc(CCNC(=O)CSC(=O)c2ccccc2)cc1OC
O=C(c1noc2c1CCCC2)N1CCCCC1
COc1cc(/C=C(\C#N)c2ccccn2)ccc1OCc1ccccc1Cl
CCOC(=O)c1ccc(NC(=O)CSc2nc(N3CCOCC3)nc(N3CCOCC3)n2)cc1
O=C(c1ccco1)N1CCN(S(=O)(=O)/C=C/c2ccccc2)CC1
O=C(c1cccs1)N1CC=C(c2ccccc2)CC1
CCN(CC(=O)Nc1ccc(NC(C)=O)cc1)C(=O)c1cccnc1Sc1ccc(C)c(C)c1
Cn1cc(S(=O)(=O)N2CCN(C(=O)c3ccco3)CC2)c(=O)n(C)c1=O
COCCN1Cc2cccc(C(=O)N3CCN(c4cc(C)ccc4C)CC3)c2C1=O
CCOC(=O)c1ccc(NC(=S)N2CCSC2c2ccc(OC)cc2)cc1 (centres undefined)
COC(=O)C1=C(C)NC(C)=C(C(=O)OCC(C)C)C1c1ccccc1[N+](=O)[O-] (centres undefined)
O=C(O)C1CC(=O)N(c2ccc(Br)cc2)C1 (centres undefined)
CCCC(C)NC(C)C(=O)NC1CCCC1 (centres undefined)
CCCCCCNC(=O)O[C@]12C[C@@H](C(=O)OC)[C@@H](C(=O)OC)C[C@@]1(O)CN(S(=O)(=O)c1ccc(C)cc1)C2
Cc1nc(N)nc(SCc2ccc([N+](=O)[O-])cc2)c1N
Brc1cccc(-c2cnco2)c1
CC(C)NCC(O)COc1cccc2ccccc12 (centres undefined)
Cc1ccc(NC(=S)NCc2cccs2)cc1
Cc1ccc(CCNC(=O)Cc2ccc(NC3=NC4CS(=O)(=O)CC4S3)cc2)cc1 (centres undefined)
CC1=CC(=NOC(=O)/C=C/c2ccccc2)C=C(C)C1=O
CCC(=O)OC1c2ccccc2C(=O)N1Cc1ccccc1 (centres undefined)
O=C1CC(c2ccccc2)Oc2ccccc21 (centres undefined)
COc1ccccc1C1(CC(=O)O)CCOC(C)(C)C1 (centres undefined)
O=C(Cn1cc(CNC(=O)C2CCCCC2)nn1)Nc1cc(C(F)(F)F)ccc1Cl
COC(=O)c1[nH]c2ccc(C)cc2c1NC(=O)NC1CCCCC1
Cn1cc(CC(=O)NCCCN2CCCC2)c2ccccc21
O=C(NCCCN1CCCCC1)c1ccc2c(c1)NC(=O)c1ccccc1S2
CCCNC(=O)N1CCN(S(=O)(=O)c2ccc(C)c(C)c2)CC1
COc1ccc(S(=O)(=O)N2CCC(C(=O)NC3CC3)CC2)cc1OC
O=C(O)c1ccc(-n2cncn2)c([N+](=O)[O-])c1
O=S(=O)(N/N=C/c1ccccc1F)c1ccccc1
CCSc1nc2ccc(OC)cc2cc1C#N
O=[N+]([O-])c1cc(/C=N\O)ccc1Oc1ccc(F)cc1
CCOC(=O)c1sc2nc(C)nc(NCc3ccccc3)c2c1C
Cn1c(=O)c2ncn(CC(=O)O)c2n(C)c1=O
COc1ccc(C(Nc2ccccn2)c2oc(CO)cc(=O)c2O)cc1 (centres undefined)
Cc1ccc2c(c1)N(CC(=O)N1CCCC1)C(=O)c1cccnc1O2
COc1ccc(S(=O)(=O)N2CCN(CC(=O)Nc3ccc(C)c(F)c3)CC2)cc1
O=C(NCc1ccccc1Cl)C1CCCN1S(=O)(=O)c1ccc(F)cc1 (centres undefined)
Cc1ccc(C2=C/C(=C\c3cccnc3)C(=O)O2)cc1
N=C1S/C(=C\c2ccccc2)C(=O)N1c1ccc(F)cc1
CC1S/C(=C(\C#N)C(=O)NCc2ccco2)N(Cc2ccco2)C1=O (centres undefined)
O=C1c2ccccc2C(Nc2cccnc2)N1Cc1ccccc1 (centres undefined)
COc1ccc(NC(=O)C2CCCN(S(=O)(=O)c3cccc4nonc34)C2)c(OC)c1 (centres undefined)
O=C(N1CCOCC1)N1CCN(S(=O)(=O)c2ccc(Cl)cc2)C1
Cc1ccc(C)c(N2CCN(S(=O)(=O)c3ccc4c(c3)CCN4C(=O)CCC(=O)O)CC2)c1
COc1ccc(/C=N/N=C/c2ccc(OC)c(OC)c2)cc1OC
COc1ccc(/C=C\C(=O)NCc2ccc3c(c2)cc(C)n3C)cc1OC
Cc1cc(C)c(S(=O)(=O)Nc2nnc(CC(C)C)s2)c(C)c1
CC1(C)CC(NS(=O)(=O)c2ccc(F)cc2)CC(C)(C)N1
O=C(Nc1ccncc1)OCc1ccccc1
CN(C)CC(C)(C)CNS(=O)(=O)c1ccc(OC(F)(F)F)cc1
COc1ccc(C(=O)N2CC(=O)Nc3ccccc32)cc1S(=O)(=O)N1CCCC1
COc1ccc(NC(=O)COC(=O)/C=C/c2ccc(OC)c(S(=O)(=O)N3CCOCC3)c2)cc1
O=C(O)[C@@H]1[C@H]2C[C@H]3c4[nH]c5ccccc5c4CCN3C[C@@H]2CC[C@@H]1O
CCc1ccccc1N(CC(=O)NCc1ccco1)C(=O)c1snc(C(N)=O)c1N
CC(C)(C)C(=O)Nc1nnc(SCC(=O)Nc2ccc3c(c2)OCO3)s1
COC(=O)c1ccc(CSc2nc3c(c(=O)n2-c2ccc(C)cc2)SCC3)o1
COc1ccc(-n2c(SCC(=O)Nc3ccc4c(c3)OCO4)nc3c(c2=O)SCC3)cc1
Cc1cccc(C)c1NC(=O)CN(C)C(=O)c1ccc(-c2cccc(C(F)(F)F)c2)o1
O=C(CN1CCN(S(=O)(=O)c2ccc(F)cc2)CC1)Nc1cccc(C(F)(F)F)c1
O=C(Cn1ccc(C(F)(F)F)n1)Nc1cccc(S(=O)(=O)N2CCCCC2)c1
NC(=O)N/N=C/c1ccc(N2CCOCC2)s1
Cc1ccc(-n2ccc(=O)c(C(=O)Nc3ccc(S(=O)(=O)N4CCOCC4)cc3)n2)cc1
O=C(NCCc1cn2ccccc2n1)C1CCCCC1
Cc1ccc(CNC(=O)C(=O)NCC2OCCN2S(=O)(=O)c2ccc(Cl)cc2)cc1 (centres undefined)
CN(C)CCCC1(c2ccc(F)cc2)OCc2cc(C#N)ccc21 (centres undefined)
CC(=O)O[C@]1(C(C)=O)CC[C@H]2[C@@H]3C=C(C)C4=CC(=O)CC[C@@H]4[C@H]3CC[C@@]21C
CC(C)Oc1ccc(C2CC(=O)NC2=O)cc1 (centres undefined)
COc1ccc(/C(CC2OC(=O)c3ccccc32)=N\NC(N)=O)cc1 (centres undefined)
COc1cc(NC(=S)N2CCN(CCO)CC2)cc(OC)c1
Cc1ccc(/C=N/NC(=O)c2cc(-c3ccccc3)nc3ccccc23)o1
COC(=O)c1[nH]c2cccc(C)c2c1NC(=O)CN1CCCc2ccccc21
CCCCOc1ccc2c(c1)/C(=C(\C(Cl)=C(Cl)Cl)[N+](=O)[O-])N2
COCCNC(=O)C(=O)NCC1OCCN1C(=O)c1ccc(Cl)cc1 (centres undefined)
COCCCn1cnnc1SCC(=O)Nc1ccc(S(=O)(=O)N2CCCC2)cc1
CNc1ccc(Br)cc(C(=O)/C=C/c2cccc(OC)c2)c1=O
CN(CCNC(=O)C1CCN(S(=O)(=O)N2CCOCC2)CC1)CCc1ccccc1
Cn1cccc1/C=N/n1c(-c2ccc(Cl)cc2Cl)n[nH]c1=S
